The values below come from PubChem BioAssay AID2316 (Broad Institute, 2010).

Among all 29,000 compounds or so, fewer than 10 were called active. The rule behind the calls is not given here. Not all results are given here.

This experiment is described as follows: activators reversing PD-1 mediated T-cell inhibition, primary screen, luminescence, primary human CD4 T cells, PD-L1 beads (AID 2316).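 Note: 0% = median vehicle wells and 100% = positive control.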 Particulars: CellTiter-Glo 96 h, hits give high values. On the technique in general: Cellular ATP, detected with luciferase, serves as a proxy for viable cell number.
As for `C[C@@H]1CCCCO[C@@H](CN(C)C(=O)CCCN(C)C)[C@@H](C)CN([C@H](C)CO)C(=O)c2cc(NC(=O)Nc3ccc(F)cc3)ccc2O1`, the activation was 0.492% (inactive).

As to `C[C@@H]1CCCCO[C@@H](CN(C)S(=O)(=O)c2cccs2)[C@@H](C)CN([C@H](C)CO)C(=O)c2cc(NC(=O)Nc3ccc4c(c3)OCO4)ccc2O1`, the activation was -0.659% (inactive).

`C[C@H](CO)N1C[C@H](C)[C@@H](CN(C)Cc2ccccc2)Oc2c(NC(=O)C3CCOCC3)cccc2C1=O`: the activation is -1.74% (inactive).

`COC(=O)c1scc(S(=O)(=O)C(C)(C)C)c1-n1cccc1`: the activation was -0.136% (inactive).

Consider `COc1cc(/C=C/C(=O)O[C@@H]2O[C@H](CO[C@@H]3O[C@H](CO)[C@@H](O)[C@H](O)[C@H]3O)[C@@H](O)[C@H](O)[C@H]2OC(=O)/C=C/c2cc(OC)c(O)c(OC)c2)cc(OC)c1O`, for which the activation is -0.424% (inactive).

Regarding `O=C(CCCN1C(=O)c2ccccc2C1=O)Nc1cccc2c1CCCC2`, the activation was 1.14% (inactive).

Turning to `CCC1(C)C(=O)C=C2C(=COC(C)=C2C)C1O` (centres undefined), the activation is 0.686% (inactive).

Turning to `CCCOc1ccc(C(=O)C2C(=O)C(=O)N(c3nc(C)c(C(=O)OC)s3)C2c2ccco2)cc1` (centres undefined), the activation was 1.4% (inactive).

Regarding `Cc1ccc(S(=O)(=O)Nc2cccc3c2O[C@@H](CN(C)CC2CCCCC2)[C@H](C)CN([C@@H](C)CO)C3=O)cc1`, the activation is 3.09% (inactive).

Regarding `C[C@H]1CN([C@@H](C)CO)C(=O)Cc2cc(NC(=O)Nc3ccc(F)cc3)ccc2O[C@@H]1CN(C)C(=O)NC1CCCCC1`, the activation was 0.349% (inactive).

With `COc1ccc(S(=O)(=O)NCc2ccccn2)cc1I`, the activation was 1.57% (inactive).

With `C[C@H](CO)N1C[C@H](C)[C@@H](CN(C)Cc2ccccc2)Oc2ccc(NC(=O)CCCN(C)C)cc2C1=O`, the activation was 1.04% (inactive).

With `Cc1noc(C)c1NC(=O)Nc1ccc2c(c1)C(=O)N([C@H](C)CO)C[C@H](C)[C@@H](CN(C)C(=O)Nc1ccccc1)O2`, the activation is 1.04% (inactive).

Take `C[C@H](CO)N1C[C@H](C)[C@H](CN(C)Cc2ccc3c(c2)OCO3)Oc2c(cccc2N(C)C)C1=O`: the activation is 0.478% (inactive).

For the compound `C[C@H]1CN([C@@H](C)CO)C(=O)c2cccc(NC(=O)CCCCCC(=O)Nc3ccccc3N)c2O[C@@H]1CN(C)CC1CCCCC1`, the activation is 0.769% (inactive).

On to `CS(=O)(=O)N(CC(=O)NC1CC1)c1ccc(Cl)c(C(F)(F)F)c1`, for which the activation is -0.255% (inactive).

`CCOC(=O)c1cnn2c(C(F)(F)F)cc(C)nc12`: the activation is 0.193% (inactive).

Turning to `COC(=O)c1ccccc1NC(=O)C(C)Oc1ccccc1F` (centres undefined), the activation is 2.99% (inactive).

As for `COc1ccc(N2C(=O)CC(SCC(=O)Nc3ccccc3F)C2=O)cc1` (centres undefined), the activation was 1.75% (inactive).

For `COc1ccc(C)cc1S(=O)(=O)N(C)CC(=O)Nc1ccc(Br)cc1F`, the activation was 1.42% (inactive).

`Cc1ccc(S(=O)(=O)Nc2ccc3c(c2)C(=O)N([C@H](C)CO)C[C@H](C)[C@@H](CN(C)C(=O)Nc2ccc4c(c2)OCO4)OCCCC[C@@H](C)O3)cc1`: the activation was 0.503% (inactive).

Regarding `CCCCn1c(O)c(C#N)c(C)cc1=O`, the activation is 1.29% (inactive).

As for `Cc1ccc(-c2csc3ncn(CC(=O)Nc4ccc(F)c(Cl)c4)c(=O)c23)cc1C`, the activation is -0.0295% (inactive).

Regarding `COc1ccc(NC(=O)N(C)C[C@@H]2OCCCC[C@@H](C)Oc3ccc(N(C)C)cc3C(=O)N([C@H](C)CO)C[C@@H]2C)cc1`, the activation was 0.076% (inactive).

Turning to `O=S(=O)(c1ccc(Cl)cc1)c1nc(-c2ccccc2F)oc1NCCN1CCOCC1`, the activation was -0.673% (inactive).

For `NC(=O)c1c(NC(=O)c2cnn3c(C(F)F)cc(-c4ccccc4)nc23)sc2c1CCCC2`, the activation was -5.98% (inactive).

Turning to `C[C@@H]1CN([C@H](C)CO)C(=O)c2cc(NC(=O)Cc3cn(C)c4ccccc34)ccc2O[C@H]1CN(C)S(C)(=O)=O`, the activation is -1.87% (inactive).

As to `Cc1ccc(S(=O)(=O)Nc2cccc3c2O[C@@H](CN(C)C(=O)Nc2ccccc2)[C@H](C)CN([C@@H](C)CO)C3=O)cc1`, the activation was 2.15% (inactive).

On to `COc1ccc(S(=O)(=O)N(C)C[C@H]2Oc3ccc(NS(=O)(=O)c4c(C)noc4C)cc3CC(=O)N([C@@H](C)CO)C[C@H]2C)cc1`, for which the activation is -0.136% (inactive).

For `COc1ccc(NC(=O)CSc2nc(-c3cccs3)cc(-c3ccsc3)c2C#N)cc1OC`, the activation was -6.31% (inactive).

As for `O=C(CCc1nc(-c2ccccc2Cl)no1)Nc1ccc(Cl)c(Cl)c1`, the activation was 1.17% (inactive).

As for `C=CCSc1nc(N)cc(=O)[nH]1`, the activation is 0.998% (inactive).

As to `C[C@@H]1CN([C@H](C)CO)C(=O)Cc2cc(NS(=O)(=O)c3ccc(Cl)cc3)ccc2O[C@H]1CN(C)S(=O)(=O)c1cccs1`, the activation was -2.73% (inactive).

For the compound `O=C(c1ccc(Cl)cc1)n1c(=O)oc2cc(Cl)ccc21`, the activation is -0.599% (inactive).

`Cc1ccccc1NC(=O)CSc1nnc(-c2ccc([N+](=O)[O-])cc2)n1C`: the activation was 0.454% (inactive).

Regarding `C[C@H]1CN([C@@H](C)CO)C(=O)c2cc(NS(=O)(=O)c3ccc(Cl)cc3)ccc2O[C@H]1CN(C)Cc1ccc(Oc2ccccc2)cc1`, the activation is 0.482% (inactive).

On to `O=C1Cc2ccc(F)cc2CC1C1=Cc2ccc(F)cc2CC1` (centres undefined), for which the activation was -8.11% (inactive).

`Cc1ccc([N+](=O)[O-])cc1N(CC(=O)Nc1ccc(Cl)c(C(F)(F)F)c1)S(C)(=O)=O`: the activation was 3.56% (inactive).

With `N/C(CSc1nc2ccccc2s1)=N\O`, the activation is -0.165% (inactive).

As for `C[C@@H]1CN([C@H](C)CO)C(=O)Cc2cc(NC(=O)NC3CCCCC3)ccc2O[C@H]1CN(C)S(C)(=O)=O`, the activation was 2.26% (inactive).

For the compound `CC(C)(C)c1cn2c3ccccc3nc2n1CCN1CCOCC1`, the activation is -2.35% (inactive).

Regarding `O=C(c1ccco1)N1CCN(CCOc2ccccc2)CC1`, the activation was 4.48% (inactive).

Take `COc1ccc(S(=O)(=O)Nc2ccc3c(c2)CC(=O)N([C@H](C)CO)C[C@@H](C)[C@@H](CN(C)C(=O)Nc2cccc4ccccc24)O3)cc1`: the activation is 0.476% (inactive).

Take `C[C@@H]1CCCCO[C@@H](CN(C)S(=O)(=O)c2cn(C)cn2)[C@@H](C)CN([C@H](C)CO)C(=O)c2cc(NC(=O)c3ccncc3)ccc2O1`: the activation is 3.7% (inactive).

As to `C[C@@H]1CCCCO[C@H](CN(C)S(=O)(=O)c2cccs2)[C@@H](C)CN([C@H](C)CO)C(=O)c2cc(NC(=O)Nc3ccccc3)ccc2O1`, the activation is -1.94% (inactive).

With `COc1ccc(NC(=O)Nc2ccc3c(c2)CC(=O)N([C@@H](C)CO)C[C@H](C)[C@@H](CN(C)Cc2ccc4c(c2)OCO4)O3)cc1`, the activation is 0.816% (inactive).

Regarding `COc1ccc(S(=O)(=O)Nc2ccc3c(c2)C(=O)N([C@H](C)CO)C[C@H](C)[C@@H](CN(C)S(C)(=O)=O)OCCCC[C@@H](C)O3)cc1`, the activation is 0.638% (inactive).

Consider `C[C@@H]1CN([C@@H](C)CO)C(=O)c2cc(NC(=O)Nc3ccccc3)ccc2O[C@@H]1CN(C)Cc1ccccc1`, for which the activation is 1.95% (inactive).

Take `C[C@@H]1CN([C@H](C)CO)C(=O)c2cc(NS(=O)(=O)c3ccccc3)ccc2O[C@H]1CN(C)C(=O)Nc1ccc2c(c1)OCO2`: the activation is 1.11% (inactive).

Consider `COc1ccc(N(Cc2cc3ccccc3[nH]c2=O)C(=O)c2cccc(OC)c2)cc1`, for which the activation is 1.92% (inactive).

As for `C[C@H]1CN([C@@H](C)CO)C(=O)c2cccc(NC(=O)c3cnccn3)c2O[C@@H]1CN(C)Cc1ccc(Oc2ccccc2)cc1`, the activation was -2.26% (inactive).

Regarding `Cc1ccc(C23CC4CC(CC(CN)(C4)C2)C3)cc1C`, the activation was -7.62% (inactive).

Turning to `O=C(Nc1ccccc1)C(=S)Nc1ccccc1`, the activation was -0.0947% (inactive).

Consider `Cc1noc(C)c1NC(=O)N(C)C[C@@H]1Oc2ccc(NC(=O)Nc3ccc(F)cc3)cc2C(=O)N([C@H](C)CO)C[C@@H]1C`, for which the activation is -0.0779% (inactive).

In the case of `CN1CCN(S(=O)(=O)c2ccc(NC(=O)C3CC=CCC3C(=O)O)cc2)CC1` (centres undefined), the activation was 1.99% (inactive).

As to `Cc1cc(C)c(NC(=O)CSc2nnc(-c3ccccc3)n2-c2ccc(F)cc2)c(C)c1`, the activation was 1.56% (inactive).

As for `COc1ccc(NC(=O)c2ccc(OCC(=O)Nc3ccccc3F)cc2)cc1Cl`, the activation is 0.553% (inactive).

With `COc1ccc(NC(=O)N(C)C[C@@H]2Oc3ccc(NC(=O)Nc4ccccc4)cc3CC(=O)N([C@H](C)CO)C[C@@H]2C)cc1`, the activation is -0.196% (inactive).

`CCOC(=O)CCSc1nnc2c3ccccc3n(C)c2n1`: the activation is -0.845% (inactive).

In the case of `Cc1noc(C)c1NC(=O)Nc1ccc2c(c1)C(=O)N([C@H](C)CO)C[C@@H](C)[C@@H](CN(C)C(=O)NC(C)C)O2`, the activation was 0.338% (inactive).

Turning to `O=C(CSc1nnc(-c2ccccc2)n1-c1ccc(Cl)cc1)Nc1ccc(Cl)cc1`, the activation was -11.8% (inactive).

Consider `CCc1cc(C)cc(OCC(O)Cn2cnc3ccccc32)c1` (centres undefined), for which the activation was -5.01% (inactive).

Consider `CN1CCN(C(=O)CCc2nc(-c3ccc(Cl)cc3)no2)CC1`, for which the activation was -0.127% (inactive).

Take `O=C(CSc1nnc2ccc3ccccc3n12)Nc1ccc2c(c1)OCCO2`: the activation was 0.368% (inactive).

Turning to `c1ccc(Nc2ncnc3sc(-c4ccccc4)cc23)cc1`, the activation was -0.968% (inactive).

On to `CCCC(=O)Nc1ncnc2c1ncn2[C@@H]1O[C@@H]2OP(=O)(O)OC[C@H]2[C@H]1OC(=O)CCC`, for which the activation is 4.46% (inactive).

As for `CCOc1ccc2nc(Nc3nc(C)c(Cc4ccc(C)cc4)c(=O)[nH]3)nc(C)c2c1`, the activation was -0.875% (inactive).

Consider `COc1ccc(C(=O)CSc2nnc(-c3cccc(C)c3)n2-c2ccccc2)cc1`, for which the activation is 1.1% (inactive).

`Cc1ccc(S(=O)(=O)N(C)C[C@@H]2Oc3c(NC(=O)C4CC4)cccc3C(=O)N([C@H](C)CO)C[C@H]2C)cc1`: the activation is 1.35% (inactive).
